High-throughput results deposited in PubChem BioAssay by several laboratories.
In the library only some 2.5% were active in any assay of this set; here they are far more common.
TMEM16A inh: inhibitors of mouse TMEM16A calcium-activated chloride channel; HEK293 TMEM16A/YFP iodide influx fluorescence, ionomycin; AID 588511; Q8BHY3; hit rate 1.2% among 310,000; normalized B-score (activity score, 25-100; higher = stronger inhibition) at 10 µM;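 active means ratio plate-corrected score three or more library SD toward inhibition, starting fluorescence score within five deviations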;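 further: score derived from kinetic fluorescence span divided by baseline fluorescence per well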
PKA-R1A activ: PKA-R1A complex activation; activation, % at 11.4 µM; AID 504707; PKA-R1A dissociation, Cy5-IP20 fluorescence polarization; scaled: DMSO 0%, 113 µM cGMP 100%; hit rate 0.083% among 340,000;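 active means percent activation above the mean of all tested compounds plus 3 SD, cut at about 19% in these data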;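 further: higher means more PKAc released from R1A so a rise in polarization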
CHT allo act: allosteric activators of human choline transporter CHT | Q9GZV3 | CHT-expressing cells, membrane potential dye, choline EC20; active compounds read high; LV-AA mutant CHT in HEK293 cells | B-score at 10 µM | hit rate 0.49% among 310,000 | AID 488977;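 active means initial fluorescence not abnormally high and integrated response B-score, plate-corrected, over 3 SD above library mean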
Target sequence (Q9GZV3 whole entry, looked up): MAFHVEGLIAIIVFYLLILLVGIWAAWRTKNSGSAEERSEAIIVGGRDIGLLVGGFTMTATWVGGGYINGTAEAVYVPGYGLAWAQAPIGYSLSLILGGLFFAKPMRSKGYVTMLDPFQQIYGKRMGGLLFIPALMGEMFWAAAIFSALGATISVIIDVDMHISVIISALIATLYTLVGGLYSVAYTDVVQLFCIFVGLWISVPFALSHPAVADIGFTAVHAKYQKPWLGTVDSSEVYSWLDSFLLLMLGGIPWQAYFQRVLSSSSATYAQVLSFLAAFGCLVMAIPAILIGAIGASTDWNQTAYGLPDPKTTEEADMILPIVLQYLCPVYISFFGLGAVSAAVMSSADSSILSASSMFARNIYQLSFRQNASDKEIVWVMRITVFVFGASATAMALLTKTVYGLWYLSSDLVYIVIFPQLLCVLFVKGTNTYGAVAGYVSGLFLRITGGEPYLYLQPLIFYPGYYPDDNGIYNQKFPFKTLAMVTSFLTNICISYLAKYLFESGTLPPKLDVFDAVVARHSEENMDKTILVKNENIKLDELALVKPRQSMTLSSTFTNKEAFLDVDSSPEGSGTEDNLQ
CHT inh: human CHT choline transport inhibition; Q9GZV3; CHT-expressing cells, membrane potential dye, choline response; active compounds read low; B-score at 10 µM; hit rate 0.86% among 310,000;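 active means B-score over 3 SD under the library average, and starting fluorescence ratio not unusually high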;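 further: choline stimulus applied at its EC90 after an EC20 pre-addition; B-score computed on integrated fluorescence ratio after choline addition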
TMEM16A act: mouse TMEM16A channel activation, primary screen | hit rate 0.3% among 340,000 | HEK293 TMEM16A/YFP-H148Q/I152L, iodide quench fluorescence; active compounds read low | AID 623877 | Q8BHY3 | B-score at 10 µM;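 active means fluorescence-ratio B-score plate-corrected deviation score at least 3 library SD below zero, with starting fluorescence score within 5 deviations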;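 further: channel opened by trigger with iodide after compound preincubation; score built on the fluorescence ratio of max minus min over baseline; more negative score means more quench and so TMEM16A activation or potentiation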
PKA-R2B activ: activators of human PKA-R2B complex. hit rate 0.079% among 340,000. AID 504700. activation, % at 11.4 µM. PKA-R2B holoenzyme dissociation, Cy5-IP20 fluorescence polarization; R2B truncated from residue 108, S112A mutant; 0% DMSO only, 100% 113 µM cGMP;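 active means activation above a cutoff set at the mean over all compounds plus 3 SD, cut at about 18% in these data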;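 further: higher means more holoenzyme dissociation and a rise in polarization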
* hit, by the source's call; i = inactive; / = not tested or not shown.

SMILES	TMEM16A inh	PKA-R1A activ	CHT allo act	CHT inh	TMEM16A act	PKA-R2B activ
Cc1nn(-c2ccccc2)nc1CNC(=O)c1ncoc1-c1ccccc1	i	1	i	i	-5.6*	10
CCOC(=O)C1=C(C)NC(C)=C(C(=O)OC)C1c1ccco1 (centres undefined)	i	3	i	i	i	-7
COc1cc(/C=C2/C(=O)NN(c3ccc(F)cc3)C2=O)cc(Cl)c1O	i	-4	i	-4.9*	i	0
CN(C(=O)c1ccccc1OCc1ccc(Cl)cc1)c1ccccc1	i	-4	i	i	i	-10
Cc1cc(NC(=O)c2ccc(S(=O)(=O)N3CCCC3)cc2)nc2c1c(=O)oc1ccccc12	/	-14	/	/	-14*	-15
CCSc1n[nH]c2nc3c(c(=O)n12)C1(CCCC1)Cc1ccccc1-3	i	3	i	i	i	-2
Oc1c(C=Nc2ccccc2Cl)[nH]c2ccccc12	i	-8	i	i	-8.7*	-1
O=c1[nH]c(CSc2nnc(Nc3ccccc3)s2)nc2ccccc12	i	1	i	i	i	-3
N#CC(c1ccc(Cl)cc1)c1ccc2c(C(F)(F)F)cc(C(F)(F)F)nc2n1 (centres undefined)	100*	-10	i	i	i	5
COC(=O)c1c[nH]c(=S)n1Cc1ccccc1	/	3	/	/	-5.4*	-4
O=C(NNc1cccc(Cl)n1)Nc1ccc(F)cc1	i	-5	i	i	i	0
CCSc1nc2ccccc2c(=O)n1-c1c(C)n(C)n(-c2ccccc2)c1=O	i	-10	i	i	i	-4
CC(=O)c1ccc(-n2c(-c3cc(-c4ccco4)[nH]n3)n[nH]c2=S)cc1	i	-6	i	i	-12*	-9
Cc1ccc(S(=O)(=O)Nc2ccccc2-c2ccccc2NS(=O)(=O)c2ccc(C)cc2)cc1	100*	-5	i	i	i	8
CC(C)n1c(=NC(=O)c2ccco2)c(C#N)cc2c(=O)n3ccccc3cc21	i	-3	7.2*	i	i	-5
CCC1CCCCN1S(=O)(=O)c1ccc(S(=O)(=O)N(Cc2cccs2)C2CC2)cc1 (centres undefined)	i	1	i	i	-16*	4
COc1ccc(-c2cc(C(F)F)n3ncc(C(=O)Nc4cccc(S(=O)(=O)N5CCOCC5)c4)c3n2)cc1	i	3	i	i	i	-25
Clc1c(CSc2nc3ccccc3o2)nc2ccccn12	i	1	i	i	-21*	-5
O=C(Sc1n[nH]c(=O)[nH]c1=O)c1ccccc1	/	7	/	/	i	11
COC(=O)c1c(NC(=O)c2ccccc2C(=O)O)sc2c1CCC2	i	2	i	i	i	-7
CC1=NNC(=O)/C1=C\c1cn(-c2ccccc2)nc1-c1ccc(F)cc1	/	-10	/	/	-6.2*	-4
CCc1ccc(-c2cc(C)no2)cc1S(=O)(=O)N1CCN(c2ccc(F)cc2)CC1	i	-5	i	i	i	-10
Cc1ccc(S(=O)(=O)CCC(=O)OCn2nnc3ccccc3c2=O)cc1	i	5	i	i	i	-3
COC(=O)C1=NN(C(=O)c2ccc(Cl)cc2)C(O)(c2ccccc2)C1 (centres undefined)	i	-3	i	i	i	-2
O=C(OCc1ccccc1)/C(=C(\O)c1ccccc1Br)c1ccc(-c2ccccc2)cn1	i	-10	i	i	i	-9
SMILES	TMEM16A inh	PKA-R1A activ	CHT allo act	CHT inh	TMEM16A act	PKA-R2B activ
CCN(CC)S(=O)(=O)c1ccc(C(=O)Nc2ccc(OCC(=O)N3CCOCC3)cc2)cc1	i	-6	i	i	-12*	6
CC1CCN(CC(=O)Nc2cccc([N+](=O)[O-])c2)CC1	25*	3	i	i	i	-1
CC(C(=O)Nc1ccc(F)cc1Cl)N1CCN(S(=O)(=O)c2cccs2)CC1 (centres undefined)	/	2	/	/	-21*	-7
COc1ccc(-c2nc(NC3=NCCCCC3)sc2C)cc1	i	-12	i	i	i	4
COc1ccc(CN(C)C(=O)c2ccncc2)c(OC)c1	i	4	i	i	i	8
CCOC(=O)N1CCN(C(=O)c2ccc(Cn3c(=S)[nH]c4ccc(Br)cc4c3=O)cc2)CC1	100*	-5	i	i	i	-2
CCCc1cc(C(=O)OC)c(NC(=O)CCC(=O)O)s1	i	6	i	i	i	2
COc1ccc(OC)c2nc(-c3ccc4c(c3)OCO4)ccc12	i	-13	i	i	i	1
O=C(NC1CCN(C(=S)Nc2ccccc2)CC1)C1CCCCC1	i	-2	i	i	i	-3
Cc1ccc(C(C)C)cc1OCC(=O)N/N=C/c1ccc2c(c1)OCCO2	100*	-13	i	i	i	4
CC(=O)Nc1ccc(C(F)(F)F)cc1Cl	i	4	i	i	i	11
CN(c1ccccc1)S(=O)(=O)c1ccc(-c2ccccc2)cc1	25*	-13	i	i	i	1
CCOCCCNC(=O)c1cccc(NC(=O)C2=C(C)OCCS2)c1	i	3	i	i	i	0
CN(C(=O)CN1C(=O)c2ccccc2S1(=O)=O)C1CCCCC1	/	3	/	/	i	-6
C/C=C1\NC(=O)[C@H](CC(N)=O)N(C)C(=O)C([C@@H](C)O)NC(=O)C(CCCc2ccc(OC)cc2)NC(=O)[C@H](C(C)C)NC(=O)/C(=C\C)NC(=O)[C@H](O)[C@@H](C[C@@H](O)CCCCCCC)NC(=O)[C@H](C)NC(=O)CN(C)C(=O)[C@H](CCC(N)=O)NC1=O (some centres undefined)	/	-1	/	/	/	4
COc1ccc(-c2cc(C(F)(F)F)nc(SCC(=O)N3CCOCC3)n2)cc1OC	i	-5	i	i	i	-7
Cc1ccc(S(=O)(=O)NCc2c(Cl)cccc2Oc2ccccc2)cc1	100*	-20	i	i	i	-2
Cc1oc(-c2ccc(Cl)cc2)cc1C(=O)/C(C#N)=C/Nc1ccccc1	i	-10	i	i	i	-6
COc1cc(NC(=O)CCc2c(C)[nH]c(=O)c(C#N)c2C)cc(OC)c1	i	-3	i	i	i	4
Cc1ccc(-n2c(C)cc(=O)cc2C)cc1[N+](=O)[O-]	i	2	i	-8.3*	i	-8
C/C(=N/NC(=O)C1CCCN1C(=O)c1ccc([N+](=O)[O-])cc1)c1ccc(Br)cc1 (centres undefined)	/	-4	/	/	i	-6
Cc1nn(-c2ccccc2)c(Cl)c1/C=N/NC(=O)c1ccccc1NS(=O)(=O)c1cccs1	100*	5	i	i	i	-19
